The results in this text go back to the supplement of paper PMC8728848.

Experiment in all cases: glycan array binding signal (z-score within array); higher = stronger binding
Details in all cases: glycan notation: IUPAC condensed, linker removed

Experiment [1] addresses Neu5Ac(a2-3)Gal(b1-4)[Fuc(a1-3)]GlcNAc(b1-3)GalNAc. In short, it runs like this:
(§1)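 Negative Z-scores can be read as non-binding. The Z-score is calculated within each array and then averaged across arrays of one protein sequence at different concentrations or buffers and across linkers. Arrays, 3228 in all, were curated from the Consortium for Functional Glycomics database and kept only where the protein sequence was available.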

A further experiment deals with Neu5Ac(a2-3)GalNAc. The essentials:
as §1

A further experiment concerns the target Neu5Ac(a2-6)Gal. The essentials:
as §1

Experiment [2] concerns the target Neu5Ac(a2-8)Neu5Ac(a2-8)Neu5Ac(a2-8)Neu5Ac(a2-3)[GalNAc(b1-4)]Gal(b1-4)Glc. The essentials: as §1

This is one part of a sample in which the strongest signals are shown more often than they occur.

B1: Flo10 (Saccharomyces cerevisiae), P36170 (protein)
chain: MPVAARYIFLTGLFLLSVANVALGTTEACLPAGEKKNGMTINFYQYSLKDSSTYSNPSYMAYGYADAEKLGSVSGQTKLSIDYSIPCNGASDTCACSDDDATEYSASQVVPVKRGVKLCSDNTTLSSKTEKRENDDCDQGAAYWSSDLFGFYTTPTNVTVEMTGYFLPPKTGTYTFGFATVDDSAILSVGGNVAFECCKQEQPPITSTDFTINGIKPWNADAPTDIKGSTYMYAGYYYPIKIVYSNAVSWGTLPVSVVLPDGTEVNDDFEGYVFSFDDNATQAHCSVPNPAEHARTCVSSATSSWSSSEVCTECTETESTSYVTPYVTSSSWSSSEVCTECTETESTSTSTPYVTSSSSSSSEVCTECTETESTSYVTPYVSSSTAAANYTSSFSSSSEVCTECTETESTSTSTPYVTSSSWSSSEVCTECTETESTSYVTPYVSSSTAAANYTSSFSSSSEVCTECTETESTSTSTPYVTSSSSSSSEVCTECTETESTSYVTPYVSSSTAAANYTSSFSSSSEVCTECTETESTSTSTPYVTSSSWSSSEVCTECTETESTSYVTPYVSSSTAAANYTSSFSSSSEVCTECTETESTSTSTPYATSSTGTATSFTASTSNTMTSLVQTDTTVSFSLSSTVSEHTNAPTSSVESNASTFISSNKGSVKSYVTSSIHSITPMYPSNQTVTSSSVVSTPITSESSESSASVTILPSTITSEFKPSTMKTKVVSISSSPTNLITSYDTTSKDSTVGSSTSSVSLISSISLPSSYSASSEQIFHSSIVSSNGQALTSFSSTKVSSSESSESHRTSPTTSSESGIKSSGVEIESTSTSSFSFHETSTASTSVQISSQFVTPSSPISTVAPRSTGLNSQTESTNSSKETMSSENSASVMPSSSATSPKTGKVTSDETSSGFSRDRTTVYRMTSETPSTNEQTTLITVSSCESNSCSNTVSSAVVSTATTTINGITTEYTTWCPLSATELTTVSKLESEEKTTLITVTSCESGVCSETASPAIVSTATATVNDVVTVYSTWSPQATNKLAVSSDIENSASKASFVSEAAETKSISRNNNFVPTSGTTSIETHTTTTSNASENSDNVSASEAVSSKSVTNPVLISVSQQPRGTPASSMIGSSTASLEMSSYLGIANHLLTNSGISIFIASLLLAIV
Take B1: the “glycan array binding signal (z-score)” value in experiment [1] is -0.323; with Neu5Ac(a2-3)GalNAc, -0.639; with Neu5Ac(a2-6)Gal it was 5.85; in experiment [2], 0.14.
